Laboratory results reported in PubChem BioAssay (Tox21).
Several values for one entry are separate records, joined by “and”; a condition that tells them apart may be missing. Identical values can stand only once. Unmarked numbers belong to inactive results. Records with an inconclusive call do not appear. Entries that show only a call come without a potency. Activity calls are given as the source filed them. Unless noted, calls follow the shape of the dose curve; as a rule, active = well fitted curve in the direction sought with a large enough effect in the repeat runs; inconclusive = weak or mixed curves; inactive = no such curve, though single readings can be large; an effect the other way counts as inactive or inconclusive.

Key:
[1] = qHTS assay to identify small molecule antagonists of the sonic hedgehog signaling (Shh) pathway (AID 1259369; calls by dose curve; also: nearly all actives have a fitted effect of over 45% in size; also: potency is read from the fitted curve at half-maximal effect)
How it was run: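 Luminescence readout: firefly Luc under Gli1 response element in 3T3Gli1-Luc cells (NIH/3T3 clone). Antagonist mode, stimulation by conditioned medium; compound exposure 24hr at 37 C, 5% CO2.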

[2] = qHTS assay to identify small molecule agonists of the estrogen receptor beta (ER-beta) signaling pathway - cell viability counter screen (AID 1259380); also: nearly all actives have a fitted effect of over 30% in size; also: potency is read from the fitted curve at half-maximal effect
How it was run: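 Luminescence read-out (CellTiter-Glo, 30 min, room temp) taken in the same wells as the beta-lactamase reporter assay; ER-beta-UAS-bla HEK293T cells exposed to DMSO-dissolved compounds for 16 hr at 37C in 2% charcoal-stripped FBS medium.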

[3] = qHTS assay to identify small molecule antagonists of the estrogen receptor beta (ER-beta) signaling pathway - cell viability counter screen (AID 1259382); also: nearly all actives have a fitted effect of over 55% in size; also: potency is read from the fitted curve at half-maximal effect; as to activity change, negative = cytotoxicity: series mostly up to about 92 µM
How it was run: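 Luminescent ATP read-out (CellTiter-Glo, 30 min, RT) taken in the same wells as the bla reporter assay. HEK293T ER-beta-UAS-bla cells in 2% charcoal-stripped FBS were exposed to compounds with 1nM E2 for 16 hr at 37C.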

[4] = biological target: Estrogen receptor (Homo sapiens) (UniProt P03372); assay: qHTS assay to identify small molecule agonists of the estrogen receptor alpha (ER-alpha) signaling pathway in the presence of an antagonist (AID 1259383; calls by dose curve; also: top concentration of the series differs between compounds; nearly all actives have a fitted effect of over 15% in size)
How it was run: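 Luciferase luminescence (ONE-Glo, 30min at room temperature) measured in VM7Luc4E2 cells after 22hr compound exposure at 15 concentrations, with 10.0nM ICI-182,780 final present; cells express endogenous ER-alpha and carry four EREs upstream of luciferase.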

[5] = qHTS assay to identify small molecule agonists or antagonists of the thyroid stimulating hormone receptor (TSHR) signaling pathway - wild type cell line counter screen (AID 1259384; calls by dose curve)
How it was run: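 Wild-type Hek293 cells, 800/well, 18 h at 37C, then compound with Ro20-1724 for 30 min RT. cAMP by HTRF (cAMP-d2/anti-cAMP cryptate), 1 h RT, fluorescence read. 15 concentrations, triplicates.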

[6] = biological target: Thyrotropin receptor (Homo sapiens) (UniProt P16473); assay: qHTS assay to identify small molecule antagonists of the thyroid stimulating hormone receptor (TSHR) signaling pathway (AID 1259385; calls by dose curve; also: nearly all actives have a fitted effect of over 20% in size)
How it was run: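 TSHR-HEK293 cells (800/well) plated 18 h, then compounds with Ro20-1724 and TSH at 1.5 ng/mL final, 30 min at room temperature. cAMP quantified by HTRF (cAMP-d2/anti-cAMP-cryptate, 1 h); 15 concentrations in triplicate.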

[7] = qHTS assay to identify small molecule agonists of the estrogen receptor alpha (ER-alpha) signaling pathway in the presence of an antagonist - cell viability counter screen (AID 1259386);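 also: series mostly up to about 92 µM; cells exposed to compounds for 22 h at 37 °C before the viability read; nearly all actives have a fitted effect of over 30% in size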
How it was run: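 Read-out: CellTiter-Fluor fluorescence after 1hr reagent incubation, measured in the same wells as the luciferase readout. VM7Luc4E2 cells were exposed to 15 compound concentrations with 10.0nM ICI-182,780 for 22hr at 37C.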

[8] = biological target: Progesterone receptor (Homo sapiens) (UniProt P06401); assay: qHTS assay to identify small molecule agonists of the progesterone receptor (PR) signaling pathway (AID 1346784; calls by dose curve; also: nearly all actives have a fitted effect of over 30% in size; also: potency is read from the fitted curve at half-maximal effect)
How it was run: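 Beta-lactamase reporter read-out: after 16 hr compound treatment at 37C and a further 2 hr at room temperature with LiveBLAzer B/G FRET substrate, fluorescence was measured in PR-UAS-bla HEK 293T cells grown in 2% charcoal-stripped serum.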

[9] = qHTS assay to identify small molecule antagonists of the TGF-beta/Smad signaling pathway - cell viability counter screen (AID 1346824); also: nearly all actives have a fitted effect of over 50% in size
How it was run: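 SBE-bla HEK 293T cells, incubated overnight, then compound plus 0.25 ng/mL TGF-beta1 (stock added) for 5 hr at 37 C. Viability was read in the same wells by CellTiter-Glo luminescence after 30 min at room temperature.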

[10] = qHTS assay to identify small molecule agonists of the TGF-beta/Smad signaling pathway - cell viability counter screen (AID 1346829); also: top concentration of the series differs between compounds; nearly all actives have a fitted effect of over 45% in size
How it was run: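 SBE-bla HEK 293T cells plated overnight, compound exposure 5 hr at 37 C. Viability read in the same wells by CellTiter-Glo luminescence after 30 min at room temperature, following the beta-lactamase read.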

[11] = qHTS assay to identify small molecule agonists of the TGF-beta/Smad signaling pathway (AID 1346859; active = well fitted activation curve with a large enough effect in the signal ratio in the repeat runs, not every such curve was filed as active; the % refers to the signal ratio; also: series mostly up to about 77 µM)
How it was run: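 SBE-bla HEK 293T, 4,000 cells/well, plated o/n; cpd in DMSO, 5 hr, 37 C/5% CO2; B/G FRET substrate 2 hr RT; ex 405, em 460/530 nm.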

[12] = biological target: Thyrotropin-releasing hormone receptor (Homo sapiens) (UniProt P34981); assay: qHTS assay to identify small molecule antagonists of the thyrotropin-releasing hormone receptor (TRHR) signaling pathway (AID 1346877; active = well fitted inhibition curve with a large enough effect in the repeat runs, not every such curve was filed as active; also: series mostly up to about 51 µM)
How it was run: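 HEK293/TRHR cells, 18 h, 37 °C; Ca2+ dye 2 h; cpd 5 min RT; TRH 1 nM final; fluorescence read 3 min, 1 s intervals; 15 concs, triplicate.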

[13] = biological target: Thyrotropin-releasing hormone receptor (Homo sapiens) (UniProt P34981); assay: qHTS assay to identify small molecule agonists of the thyrotropin-releasing hormone receptor (TRHR) signaling pathway (AID 1346891; calls by dose curve; also: series mostly up to about 58 µM)
How it was run: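 Intracellular calcium rise, read as fluorescence every second for 3 min, served as the agonist signal in dye-loaded HEK293 cells expressing TRHR; each compound ran at 15 concentrations in triplicate.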

[14] = qHTS assay to identify small molecule agonists of the androgen receptor (AR) signaling pathway in the presence of an antagonist - cell viability counter screen (AID 1259379); also: nearly all actives have a fitted effect of over 25% in size; also: potency is read from the fitted curve at half-maximal effect;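 as to activity change, negative = cytotoxicity: MDA-kb2 human breast cancer cells carrying an MMTV luciferase reporter; series mostly up to about 92 µM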
How it was run: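 Viability counter screen: CellTiter-Fluor fluorescence, measured in the same wells as the luciferase read-out. MDA-kb2 cells, 3,000/well, with nilutamide at 3.0uM final and compounds at 15 concentrations, 16 hr at 37C, 0% CO2.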

[15] = qHTS assay to identify small molecule antagonists of the progesterone receptor (PR) signaling pathway - cell viability counter screen (AID 1346798); also: nearly all actives have a fitted effect of over 50% in size; also: potency is read from the fitted curve at half-maximal effect;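 as to activity change, negative = cytotoxicity: HEK293T PR-UAS-bla cells stimulated with the agonist R5020; series mostly up to about 92 µM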
How it was run: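 HEK293T PR-UAS-bla, 2% charcoal-stripped FBS; 4 hr pre-plate; cpd + R5020, 16 h 37C; LiveBLAzer read first; then CellTiter-Glo 30 min RT, luminescence.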

[16] = biological target: Progesterone receptor (Homo sapiens) (UniProt P06401); assay: qHTS assay to identify small molecule antagonists of the progesterone receptor (PR) signaling pathway (AID 1346795; active = well fitted inhibition curve with a large enough effect in the signal ratio in the repeat runs, not every such curve was filed as active; the % refers to the signal ratio; also: potency is read from the fitted curve at half-maximal effect)
How it was run: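 Read-out is fluorescence from the LiveBLAzer B/G FRET substrate, cleaved by a UAS-controlled beta-lactamase in PR-UAS-bla HEK293T cells after 16 hr exposure to compound plus 1 nM promegestone (final), followed by 2 hr at room temperature.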

[17] = qHTS assay to identify small molecule agonists of the progesterone receptor (PR) signaling pathway - cell viability counter screen (AID 1346799; calls by dose curve; also: nearly all actives have a fitted effect of over 45% in size; also: potency is read from the fitted curve at half-maximal effect)
How it was run: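 Luminescence from CellTiter-Glo, added after the beta-lactamase FRET read in the same wells, gave cytotoxicity in PR-UAS-bla HEK293T cells treated with compounds for 16 hr at 37C.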

[18] = biological target: Estrogen receptor beta (Homo sapiens) (UniProt Q92731); assay: qHTS assay to identify small molecule agonists of the estrogen receptor beta (ER-beta) signaling pathway (AID 1259377; active = well fitted activation curve with a large enough effect in the signal ratio in the repeat runs, not every such curve was filed as active; the % refers to the signal ratio)
How it was run: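 HEK293T ER-beta-UAS-bla; 2% charcoal-stripped FBS; cells pre-incubated 6 hr, compound 16 hr, 37C/5% CO2; LiveBLAzer B/G FRET substrate 2 h RT; fluorescence intensity read.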

[19] = biological target: Estrogen receptor beta (Homo sapiens) (UniProt Q92731); assay: qHTS assay to identify small molecule antagonists of the estrogen receptor beta (ER-beta) signaling pathway (AID 1259378; active = well fitted inhibition curve with a large enough effect in the signal ratio in the repeat runs, not every such curve was filed as active; the % refers to the signal ratio)
How it was run: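 ER-beta-UAS-bla HEK293T cells in 2% charcoal-stripped FBS medium treated with compound plus 1nM final 17-beta-estradiol for 16 hr at 37C. Beta-lactamase reporter read by FRET substrate fluorescence after 2 hours at room temperature.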

[20] = biological target: Androgen receptor (Homo sapiens) (UniProt P10275); assay: qHTS assay to identify small molecule agonists of the androgen receptor (AR) signaling pathway in the presence of an antagonist (AID 1259381; calls by dose curve; also: nearly all actives have a fitted effect of over 15% in size)
How it was run: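 Luciferase read-out (ONE-Glo, 30min room temperature) in MDA-kb2 MMTV-reporter cells; agonist mode run in presence of AR antagonist nilutamide, 3.0uM final. Compounds tested as 15-point series, 16hr exposure at 37C, 0% CO2.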

Thyrotropin receptor (Homo sapiens), sequence (P16473 whole entry, looked up): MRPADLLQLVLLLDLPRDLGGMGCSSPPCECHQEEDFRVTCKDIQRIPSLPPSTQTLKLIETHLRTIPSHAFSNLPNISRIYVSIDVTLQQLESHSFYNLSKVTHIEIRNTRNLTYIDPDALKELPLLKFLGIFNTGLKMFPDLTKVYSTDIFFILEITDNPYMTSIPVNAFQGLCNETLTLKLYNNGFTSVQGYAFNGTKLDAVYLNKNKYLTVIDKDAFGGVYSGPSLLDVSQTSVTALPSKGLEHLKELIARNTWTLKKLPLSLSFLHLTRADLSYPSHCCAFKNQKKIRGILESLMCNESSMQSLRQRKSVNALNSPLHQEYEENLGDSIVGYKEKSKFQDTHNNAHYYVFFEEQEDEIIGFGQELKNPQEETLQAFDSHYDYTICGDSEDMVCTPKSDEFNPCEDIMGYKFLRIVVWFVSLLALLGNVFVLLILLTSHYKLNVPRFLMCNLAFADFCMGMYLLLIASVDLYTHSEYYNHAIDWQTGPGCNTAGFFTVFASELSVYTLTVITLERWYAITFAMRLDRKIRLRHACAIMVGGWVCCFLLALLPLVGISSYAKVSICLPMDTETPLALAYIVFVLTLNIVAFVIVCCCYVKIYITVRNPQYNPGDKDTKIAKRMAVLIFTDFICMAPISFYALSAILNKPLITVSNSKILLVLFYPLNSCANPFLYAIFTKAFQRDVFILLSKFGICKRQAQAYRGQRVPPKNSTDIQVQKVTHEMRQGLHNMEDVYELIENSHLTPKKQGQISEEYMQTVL
Thyrotropin-releasing hormone receptor (Homo sapiens), sequence (P34981 whole entry, looked up): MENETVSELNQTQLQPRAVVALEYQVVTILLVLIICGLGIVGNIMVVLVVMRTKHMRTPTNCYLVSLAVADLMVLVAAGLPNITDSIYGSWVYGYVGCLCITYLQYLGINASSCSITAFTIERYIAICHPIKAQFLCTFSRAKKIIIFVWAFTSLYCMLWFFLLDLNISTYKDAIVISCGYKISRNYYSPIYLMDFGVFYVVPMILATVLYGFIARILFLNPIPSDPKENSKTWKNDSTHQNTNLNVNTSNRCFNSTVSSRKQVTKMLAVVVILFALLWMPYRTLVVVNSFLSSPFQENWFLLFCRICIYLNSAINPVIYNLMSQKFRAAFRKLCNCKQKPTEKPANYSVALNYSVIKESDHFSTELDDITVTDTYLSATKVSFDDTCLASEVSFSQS
Progesterone receptor (Homo sapiens), sequence (P06401 whole entry, looked up): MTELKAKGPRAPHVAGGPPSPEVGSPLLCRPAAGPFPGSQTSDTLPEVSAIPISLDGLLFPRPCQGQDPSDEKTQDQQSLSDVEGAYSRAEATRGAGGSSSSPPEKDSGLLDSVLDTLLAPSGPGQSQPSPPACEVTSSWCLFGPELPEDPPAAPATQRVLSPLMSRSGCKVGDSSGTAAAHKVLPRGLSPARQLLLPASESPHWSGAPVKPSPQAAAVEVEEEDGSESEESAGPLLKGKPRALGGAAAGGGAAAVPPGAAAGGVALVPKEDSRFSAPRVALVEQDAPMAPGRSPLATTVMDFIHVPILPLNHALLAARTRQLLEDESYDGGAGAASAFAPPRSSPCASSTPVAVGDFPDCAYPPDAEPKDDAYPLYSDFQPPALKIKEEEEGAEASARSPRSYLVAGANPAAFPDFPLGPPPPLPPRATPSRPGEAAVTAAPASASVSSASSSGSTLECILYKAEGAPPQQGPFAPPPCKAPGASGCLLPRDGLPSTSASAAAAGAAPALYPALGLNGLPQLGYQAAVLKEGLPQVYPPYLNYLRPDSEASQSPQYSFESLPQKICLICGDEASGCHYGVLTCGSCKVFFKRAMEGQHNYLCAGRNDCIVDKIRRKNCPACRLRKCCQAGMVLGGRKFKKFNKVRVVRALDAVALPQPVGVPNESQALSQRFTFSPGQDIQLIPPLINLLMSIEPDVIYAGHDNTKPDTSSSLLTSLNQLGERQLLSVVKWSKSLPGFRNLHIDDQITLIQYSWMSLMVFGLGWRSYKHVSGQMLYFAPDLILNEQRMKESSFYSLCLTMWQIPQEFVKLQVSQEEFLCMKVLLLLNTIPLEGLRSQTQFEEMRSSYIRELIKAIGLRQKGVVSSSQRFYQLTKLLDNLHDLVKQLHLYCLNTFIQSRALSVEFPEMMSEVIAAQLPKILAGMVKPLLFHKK
Estrogen receptor (Homo sapiens), sequence (P03372 whole entry, looked up): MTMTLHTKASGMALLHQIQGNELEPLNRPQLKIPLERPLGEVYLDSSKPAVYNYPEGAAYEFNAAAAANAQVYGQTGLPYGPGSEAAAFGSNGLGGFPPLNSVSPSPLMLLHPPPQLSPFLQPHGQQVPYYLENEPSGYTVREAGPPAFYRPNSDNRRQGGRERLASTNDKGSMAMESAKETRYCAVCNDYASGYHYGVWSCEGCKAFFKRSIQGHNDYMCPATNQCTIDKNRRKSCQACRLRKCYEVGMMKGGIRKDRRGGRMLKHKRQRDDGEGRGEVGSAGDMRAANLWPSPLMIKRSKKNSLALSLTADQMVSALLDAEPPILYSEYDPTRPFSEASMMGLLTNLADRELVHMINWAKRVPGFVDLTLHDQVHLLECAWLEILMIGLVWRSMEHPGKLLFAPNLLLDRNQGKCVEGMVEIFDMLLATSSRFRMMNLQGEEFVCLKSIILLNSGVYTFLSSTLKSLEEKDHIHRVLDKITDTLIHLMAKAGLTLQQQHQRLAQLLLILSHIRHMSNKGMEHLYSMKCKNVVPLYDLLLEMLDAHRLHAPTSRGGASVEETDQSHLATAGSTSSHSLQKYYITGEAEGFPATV
Estrogen receptor beta (Homo sapiens), sequence (Q92731 whole entry, looked up): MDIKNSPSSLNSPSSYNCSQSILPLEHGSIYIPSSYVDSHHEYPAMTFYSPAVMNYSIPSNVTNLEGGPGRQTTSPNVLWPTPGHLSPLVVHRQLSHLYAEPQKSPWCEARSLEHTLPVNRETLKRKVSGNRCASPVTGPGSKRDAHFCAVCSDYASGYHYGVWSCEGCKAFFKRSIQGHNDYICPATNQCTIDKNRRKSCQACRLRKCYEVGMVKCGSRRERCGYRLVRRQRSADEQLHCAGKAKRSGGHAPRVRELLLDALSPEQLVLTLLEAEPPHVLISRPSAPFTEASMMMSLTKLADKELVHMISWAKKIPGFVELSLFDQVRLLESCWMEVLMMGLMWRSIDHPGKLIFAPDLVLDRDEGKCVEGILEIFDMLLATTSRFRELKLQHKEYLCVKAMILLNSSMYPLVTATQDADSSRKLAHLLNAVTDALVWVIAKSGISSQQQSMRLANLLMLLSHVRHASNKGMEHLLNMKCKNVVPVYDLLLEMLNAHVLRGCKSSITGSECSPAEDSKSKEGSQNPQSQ
Androgen receptor (Homo sapiens), sequence (P10275 whole entry, looked up): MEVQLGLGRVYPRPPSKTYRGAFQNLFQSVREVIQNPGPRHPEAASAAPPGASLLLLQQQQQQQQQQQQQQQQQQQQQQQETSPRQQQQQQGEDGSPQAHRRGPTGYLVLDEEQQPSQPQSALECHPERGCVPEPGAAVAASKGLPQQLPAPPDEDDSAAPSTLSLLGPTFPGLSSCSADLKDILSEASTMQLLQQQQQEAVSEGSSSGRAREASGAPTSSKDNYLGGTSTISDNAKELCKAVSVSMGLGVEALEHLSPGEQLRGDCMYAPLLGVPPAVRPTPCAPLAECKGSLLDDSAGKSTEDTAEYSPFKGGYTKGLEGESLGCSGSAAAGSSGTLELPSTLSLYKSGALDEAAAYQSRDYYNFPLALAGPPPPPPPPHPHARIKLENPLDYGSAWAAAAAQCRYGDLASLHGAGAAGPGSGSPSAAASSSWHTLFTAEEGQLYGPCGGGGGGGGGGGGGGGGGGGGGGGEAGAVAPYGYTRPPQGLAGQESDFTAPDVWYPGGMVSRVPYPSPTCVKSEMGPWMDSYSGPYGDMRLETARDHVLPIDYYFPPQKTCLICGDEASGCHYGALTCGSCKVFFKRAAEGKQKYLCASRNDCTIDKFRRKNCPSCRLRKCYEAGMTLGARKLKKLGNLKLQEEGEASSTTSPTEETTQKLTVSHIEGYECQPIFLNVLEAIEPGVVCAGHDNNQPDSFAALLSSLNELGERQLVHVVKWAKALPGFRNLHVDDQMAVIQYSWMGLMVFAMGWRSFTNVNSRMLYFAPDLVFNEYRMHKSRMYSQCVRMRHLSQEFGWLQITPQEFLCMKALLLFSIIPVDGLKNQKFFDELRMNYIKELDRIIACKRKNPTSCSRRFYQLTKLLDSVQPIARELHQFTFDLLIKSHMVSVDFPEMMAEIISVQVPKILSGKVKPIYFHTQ

OCCN1CCN(CCCN2c3ccccc3Sc3ccc(C(F)(F)F)cc32)CC1
Potency [1]: inactive | Potency [2]: 26.6 µM (active) | Potency [3]: 21.1 µM (active) | Potency [4]: inactive | outcome [5]: inactive | Potency [6]: inactive | Potency [7]: inactive | Potency [8]: inactive | Potency [9]: inactive | Potency [10]: inactive | Potency [11]: inactive | Potency [12]: inactive | outcome [13]: inactive

CCC(CC)(CC(=O)Nc1cccc(/C=C/c2nc(C3CCC3)cs2)c1)C(=O)O
Potency [1]: inactive | Potency [14]: inactive | Potency [2]: 7.5 µM (active) | Potency [7]: inactive | Potency [8]: inactive | Potency [15]: inactive | Potency [9]: inactive | Potency [11]: inactive | Potency [12]: inactive | outcome [13]: inactive

O=C(O)CN(CCN(CC(=O)O)CC(=O)O)CC(=O)O
activity change, negative = inhibition [1]: 12.7% [at 3.27 µM] | activity change, negative = cytotoxicity [14]: -0.833% [at 3.27 µM] | activity change, negative = cytotoxicity [2]: 0.439% [at 3.32 µM] | activity change, negative = cytotoxicity [3]: 2.74% [at 3.27 µM] | cAMP activity change [5]: -0.412% [at 3.27 µM] | activity change, negative = inhibition [6]: 1.34% [at 3.27 µM] | activity change, negative = cytotoxicity [7]: 0.548% [at 3.27 µM] | Potency [8]: 0.0097 µM (active) | activity change, negative = inhibition [16]: 7.88% [at 3.27 µM] | activity change, negative = cytotoxicity [15]: 3.78% [at 3.27 µM] | viability change, negative = cytotoxic [9]: -0.549% [at 2.72 µM] | activity change, negative = cytotoxicity [10]: 9.65% [at 2.72 µM] | activation [11]: -0.839% [at 2.72 µM]

C[C@@H](O)[C@H](N)C(=O)O
activity change, negative = inhibition [1]: 10.6% [at 19 µM] | activity change, negative = cytotoxicity [14]: -0.428% [at 19 µM] | activity change, negative = cytotoxicity [3]: 0.119% [at 19 µM] | activity change, negative = cytotoxicity [7]: 2.14% [at 19 µM] | activation [8]: 0.125% [at 19 µM] | activity change, negative = inhibition [16]: 8.03% [at 18.9 µM] | activity change, negative = cytotoxicity [15]: -0.923% [at 18.9 µM] | activity change, negative = cytotoxicity [17]: -6.31% [at 19 µM] | activity change, negative = cytotoxicity [10]: 1.96% [at 15.8 µM] | activation [11]: 0.576% [at 15.8 µM] | activity, negative = inhibition [12]: 12.1% [at 10.5 µM] | activation [13]: 0.352% [at 11.8 µM]

CNc1ccc([N+](=O)[O-])cc1
Potency [18]: inactive | Potency [19]: inactive | Potency [14]: 48.7 µM (active) | Potency [2]: inactive | outcome [20]: inactive | Potency [3]: inactive | Potency [4]: inactive | outcome [5]: inactive | Potency [6]: inactive | Potency [16]: 54.6 µM (active) | Potency [15]: inactive | Potency [17]: inactive | Potency [9]: inactive | Potency [10]: inactive | Potency [11]: inactive | Potency [12]: inactive | outcome [13]: inactive

CCCCCCC1CCCC(=O)O1 (stereo not drawn)
Potency [1]: inactive | Potency [14]: inactive | Potency [3]: inactive | outcome [5]: inactive | Potency [6]: inactive | Potency [7]: inactive | Potency [15]: inactive | Potency [17]: inactive | Potency [9]: inactive | Potency [12]: inactive | outcome [13]: inactive

CC(=O)[C@H]1CC[C@H]2[C@@H]3CCC4=CC(=O)CC[C@]4(C)[C@H]3CC[C@]12C
Potency [1]: 9.63 µM (active) and 6.11 µM (active) | Potency [14]: 60.8 µM (active) | Potency [2]: 54.2 µM (active) and 61.1 µM (active) | Potency [3]: 54.2 µM (active) and 61.1 µM (active) | Potency [4]: inactive | outcome [5]: inactive | Potency [7]: inactive | Potency [15]: 54.2 µM (active) | Potency [17]: 60.8 µM (active)

CCC(C)n1ncn(-c2ccc(N3CCN(c4ccc(OC[C@H]5CO[C@](Cn6cncn6)(c6ccc(Cl)cc6Cl)O5)cc4)CC3)cc2)c1=O (stereo partly drawn)
Potency [1]: 1.68 µM (active) | Potency [14]: inactive | Potency [3]: inactive | Potency [4]: inactive | outcome [5]: inactive | Potency [6]: inactive | Potency [7]: inactive | Potency [8]: inactive | Potency [16]: inactive | Potency [10]: inactive | Potency [11]: inactive | Potency [12]: inactive | outcome [13]: inactive
